Values joined by “and” are separate entries in the source; they are usually repeats but may differ in a detail not shown here. Equal entries are not always repeated. Results filed as inconclusive are left out. Active and inactive are the calls of the source. Unless noted, calls come from the whole dose curve; as a rule, active = well fitted inhibition curve with a large enough effect; inconclusive = small, poorly fitted or top-dose-only effect; inactive = flat fitted curve, though single readings scatter.
Columns and labels:
[1] = Drug repurposing screens with cells derived from glioblastoma tumor samples (AID 1345199); conditions: GBM patient neurospheres viability, ATP luminescence, 48 h; note: nearly all actives have a fitted effect of over 40% in size; note: potency is the fitted concentration of half-maximal effect; for activity, negative = cell killing: % is set by controls: 0 for no effect and ±100 for the full control effect
How it was run: (§1)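 Primary testing used CD133+ neurospheres from four GBM patients, seven concentrations, 48 h exposure and ATP-based viability; confirmation added three slower-growing patient lines.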

astro = control astrocytes; test: as above; conditions: viability, ATP luminescence, 48 h; series mostly up to 45.9 µM
How it was run: as §1

[2] = biological target: Nuclear receptor subfamily 1 group I member 2 (Rattus norvegicus) (UniProt Q9R1A7); test: qHTS assay for small molecule activators of the rat pregnane X receptor (rPXR) signaling pathway (AID 651751; call rule not given here; note: 0% is about no effect); conditions: rPXR reporter cells, luciferase (One-Glo), 24 h
[3] = qHTS assay for small molecule activators of the human pregnane X receptor (PXR) signaling pathway (AID 720659; call rule not given here; note: 0% is about no effect); conditions: DPX-2 HepG2 CYP3A4-luciferase, 24 h; series mostly up to 92.3 µM
[4] = at 45.9 µM (top of the series), tumour line B
[5] = at 45.9 µM (top of the series), tumour line D
[6] = at 46 µM (top of the series), tumour line A
[7] = at 46.1 µM (top of the series), tumour line C
[8] = at 20 µM (top of the series), tumour line C
[9] = at 21.2 µM (top of the series), tumour line B
[10] = at 21.2 µM (top of the series), tumour line D
[11] = at 21.3 µM (top of the series), tumour line A

Sequence of Nuclear receptor subfamily 1 group I member 2 (Rattus norvegicus) (Q9R1A7 whole entry, looked up): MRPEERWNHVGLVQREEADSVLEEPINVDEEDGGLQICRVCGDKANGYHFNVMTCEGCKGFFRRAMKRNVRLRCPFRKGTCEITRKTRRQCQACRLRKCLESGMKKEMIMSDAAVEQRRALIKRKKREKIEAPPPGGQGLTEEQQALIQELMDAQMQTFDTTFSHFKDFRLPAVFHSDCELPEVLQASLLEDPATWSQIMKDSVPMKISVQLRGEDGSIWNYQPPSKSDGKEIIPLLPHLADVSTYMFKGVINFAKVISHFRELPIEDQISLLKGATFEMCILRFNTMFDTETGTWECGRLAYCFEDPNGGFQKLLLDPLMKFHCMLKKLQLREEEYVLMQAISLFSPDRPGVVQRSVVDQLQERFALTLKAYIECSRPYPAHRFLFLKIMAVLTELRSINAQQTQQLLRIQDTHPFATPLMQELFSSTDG

O=P(O)(O)OC[C@H](O)CO
inactive: activity, negative = cell killing [1, 4] -8.89% | activity, negative = cell killing [1, 5] -11.2% | activity, negative = cell killing [1, 6] -27.1% | activity, negative = cell killing [1, 7] 21.9% | Potency (astro)

CC(CC=O)CCCC(C)(C)O (configuration not stated)
inactive: activity, negative = cell killing [1, 4] -11.5% | activity, negative = cell killing [1, 5] -18.7% | activity, negative = cell killing [1, 6] -27.2% | activity, negative = cell killing [1, 7] -24.1% | Potency (astro)

CCCCC(CC)COS(=O)(=O)O (configuration not stated)
inactive: activity, negative = cell killing [1, 4] -6.03% | activity, negative = cell killing [1, 5] -2.06% | activity, negative = cell killing [1, 6] -18.8% | activity, negative = cell killing [1, 7] -4.44% | Potency (astro) | max response [2] 0.915% | outcome [3]

OC1OC[C@@H](O)[C@H](O)[C@@H]1O (some centres not stated)
inactive: activity, negative = cell killing [1, 4] -0.633% | activity, negative = cell killing [1, 5] 10.5% | activity, negative = cell killing [1, 6] -6.9% | activity, negative = cell killing [1, 7] 14.5% | Potency (astro)

O=C(O)[C@@H]1C[C@H](CP(=O)(O)O)CCN1
inactive: activity, negative = cell killing [1, 4] -4.93% | activity, negative = cell killing [1, 5] -11.9% | activity, negative = cell killing [1, 6] -21.2% | activity, negative = cell killing [1, 7] -14% | Potency (astro)

COC(=O)c1ccccc1O
inactive: activity, negative = cell killing [1, 4] -5.99% | activity, negative = cell killing [1, 5] -6.33% | activity, negative = cell killing [1, 6] -21.5% | activity, negative = cell killing [1, 7] 12.1% | Potency (astro) | max response [2] -2.2% and 1.51%

CC(C)(CO)[C@@H](O)C(=O)NCCC(=O)NCCSSCCNC(=O)CCNC(=O)[C@H](O)C(C)(C)CO
inactive: activity, negative = cell killing [1, 4] -16.4% | activity, negative = cell killing [1, 5] -15.1% | activity, negative = cell killing [1, 6] -16.6% | activity, negative = cell killing [1, 7] -15.9% | Potency (astro)

Nc1nccs1
inactive: activity, negative = cell killing [1, 4] -17.5% | activity, negative = cell killing [1, 5] -10.5% | activity, negative = cell killing [1, 6] -20.4% | activity, negative = cell killing [1, 7] -24.6% | Potency (astro) | max response [2] -2.21% | outcome [3]

CC(C)CCCCCCc1ccc(O)cc1
active: Potency ([1]; tumour line A) 22.4 µM
inactive: activity, negative = cell killing [1, 4] -21.6% | activity, negative = cell killing [1, 5] -27.3% | activity, negative = cell killing [1, 7] -24.2% | Potency (astro) | max response [2] -1.23%

C[C@H](CCC(=O)O)[C@H]1CC[C@H]2[C@@H]3[C@H](O)C[C@@H]4C[C@H](O)CC[C@]4(C)[C@H]3C[C@H](O)[C@]12C
inactive: activity, negative = cell killing [1, 4] -1.15% | activity, negative = cell killing [1, 5] 1.82% | activity, negative = cell killing [1, 6] -16.5% | activity, negative = cell killing [1, 7] -12.6% | Potency (astro) | max response [2] -1% | outcome [3]

CNCC(O)c1ccc(OC(=O)C(C)(C)C)c(OC(=O)C(C)(C)C)c1 (configuration not stated)
inactive: activity, negative = cell killing [1, 8] 5.42% | activity, negative = cell killing [1, 9] -16.5% | activity, negative = cell killing [1, 10] -22.8% | activity, negative = cell killing [1, 11] -18% | Potency (astro)

CC(=O)Oc1cc(C(F)(F)F)ccc1C(=O)O
inactive: activity, negative = cell killing [1, 8] -16.9% | activity, negative = cell killing [1, 9] -19.3% | activity, negative = cell killing [1, 10] -15.7% | activity, negative = cell killing [1, 11] -29% | Potency (astro)

CC(C)[C@@H]1CC[C@@H](C)C[C@H]1O
inactive: activity, negative = cell killing [1, 4] -7.27% | activity, negative = cell killing [1, 5] 3.66% | activity, negative = cell killing [1, 6] -18.1% | activity, negative = cell killing [1, 7] -14.4% | Potency (astro) | max response [2] -1.32% | outcome [3]

CN(CCO)CC(O)Cn1cnc2c1c(=O)n(C)c(=O)n2C (configuration not stated) (tested in a mixture with another compound)
inactive: activity, negative = cell killing [1, 4] -0.373% | activity, negative = cell killing [1, 5] -10.7% | activity, negative = cell killing [1, 6] -23.5% | activity, negative = cell killing [1, 7] -30% | Potency (astro) | max response [2] -1.56% | outcome [3]

CC/C=C\C/C=C\C/C=C\CCCCCCCC(=O)O
inactive: activity, negative = cell killing [1, 4] 8.6% | activity, negative = cell killing [1, 5] -7.43% | activity, negative = cell killing [1, 6] -13.9% | activity, negative = cell killing [1, 7] 5.73% | Potency (astro) | max response [2] -2.75% | outcome [3]

c1ccc2ccccc2c1
inactive: activity, negative = cell killing [1, 4] -9.97% | activity, negative = cell killing [1, 5] 9.45% | activity, negative = cell killing [1, 6] -4.53% | activity, negative = cell killing [1, 7] -18.3% | Potency (astro) | max response [2] -1.58% and 3.23%

OCl
inactive: activity, negative = cell killing [1, 4] -3.7% | activity, negative = cell killing [1, 5] -8.71% | activity, negative = cell killing [1, 6] -24.4% | activity, negative = cell killing [1, 7] -3.94% | Potency (astro) | max response [2] -4.49% | outcome [3]

CC(C)c1ncc([N+](=O)[O-])n1C
inactive: activity, negative = cell killing [1, 4] -8.02% | activity, negative = cell killing [1, 5] -13.9% | activity, negative = cell killing [1, 6] -13.9% | activity, negative = cell killing [1, 7] -14.5% | Potency (astro)

CC1C(=O)CC2C3(C)CCC2(C(C)C(=O)O)C(=O)C13 (configuration not stated)
inactive: activity, negative = cell killing [1, 4] -19.4% | activity, negative = cell killing [1, 5] 8.38% | activity, negative = cell killing [1, 6] -22.7% | activity, negative = cell killing [1, 7] -6.43% | Potency (astro)

O=C1C2CC3CC1CC(O)(C3)C2
inactive: activity, negative = cell killing [1, 4] 0.0639% | activity, negative = cell killing [1, 5] -11.1% | activity, negative = cell killing [1, 6] -19.7% | activity, negative = cell killing [1, 7] -14.8% | Potency (astro)

CO[C@@]1(NC(=O)C2SC(=C(C(N)=O)C(=O)O)S2)C(=O)N2C(C(=O)O)=C(CSc3nnnn3C)CS[C@@H]21 (some centres not stated)
inactive: activity, negative = cell killing [1, 8] -19.2% | activity, negative = cell killing [1, 9] -15.8% | activity, negative = cell killing [1, 10] -10.4% | activity, negative = cell killing [1, 11] -12.5% | Potency (astro)
